The values that follow come from ChEMBL document CHEMBL1157539, “Thousands of chemical starting points for antimalarial lead identification” (Nature, 2010).

Common to all, as to format: functional
Experiment [1] concerns Plasmodium falciparum. The experiment in a line: GSK_TCMDC: Inhibition of Plasmodium falciparum 3D7 in whole red blood cells, using parasite LDH activity as an index of growth. Test compounds present at 2uM.
Experiment [2] concerns Plasmodium falciparum. In words: GSK_TCMDC: Inhibition of Plasmodium falciparum Dd2 in whole red blood cells, using parasite LDH activity as an index of growth. Test compounds present at 2uM.
The test system of a further experiment is HepG2. In words: GSK_TCMDC: Percent inhibition of human HepG2 cell line. Test compounds present at 10uM.

With `CC(C)NCc1ccc(-c2ccc(NC(=O)c3cccc(Cl)c3)cc2)cc1.O=C(O)C(F)(F)F`, the Inhibition – broadly, the relative decrease from the control value, in per cent – with Plasmodium falciparum [1] is reported as 100%; in the experiment with Plasmodium falciparum [2], 14%; in the experiment with HepG2 it was 36%.
Taken in the same sequence, the figures for `CNc1nc(N/N=C/c2cc([N+](=O)[O-])c(Cl)cc2Cl)nc(Nc2cccc(C(F)(F)F)c2)n1` were 100%, 97% and 13%.
As to `COc1ccc(CNC(=O)Nc2cc3cc(-c4ccc(CN5CCCC5)cc4)ccc3n3c(C)nnc23)cc1`, the Inhibition with Plasmodium falciparum [1], with Plasmodium falciparum [2] and in the experiment with HepG2 was 100% each time.
Turning to `Nc1n[nH]c(-c2ccccc2Nc2ccnc3cc(-c4nccs4)ccc23)n1`, the Inhibition in the experiment with Plasmodium falciparum [1] was determined as 100%; with Plasmodium falciparum [2], 94%; with HepG2 it was 98%.
With `C=CCN1C(=O)c2[nH]nc(-c3cc(C)c(C)cc3O)c2C1c1cccc(Br)c1` (configuration not stated), the results for the Inhibition with Plasmodium falciparum [1], in the experiment with Plasmodium falciparum [2] and in the experiment with HepG2 were 90%, 82% and 0%, respectively.
`O=C(Nc1cc(F)cc(F)c1)N1CCOC(CCN2CCC(c3ccccc3)CC2)(c2ccc(Cl)c(Cl)c2)C1` (configuration not stated): the figures for the Inhibition in the experiment with Plasmodium falciparum [1], in the experiment with Plasmodium falciparum [2] and in the experiment with HepG2 were 91%, 69% and 31%, respectively.
For the molecule `CS(=O)(=O)O.FC(F)(F)COc1c(CCNCCCCNCCc2ccc3ccccc3c2OCC(F)(F)F)ccc2ccccc12`, the Inhibition with Plasmodium falciparum [1] is given as 100%; with Plasmodium falciparum [2], 97%; in the experiment with HepG2, 99%.
For `Cl.NC1=NC(Cc2ccccc2)N(c2ccc(Cl)cc2)C(N)=N1` (configuration not stated), in that order: 93%, 4% and 21%.
On to `C=C[C@]1(C)C[C@@H](OC(=O)c2cncn(COC)c2=O)[C@]2(C)[C@H](C)CC[C@]3(CCC(=O)[C@H]32)[C@@H](C)[C@@H]1O`, for which the values for the Inhibition with Plasmodium falciparum [1], in the experiment on Plasmodium falciparum [2] and with HepG2 were 96%, 7% and 0%, respectively.
In the case of `CCc1ccc(CN2CCC(C(=O)Nc3ccc(-c4nc5ccccc5[nH]4)cc3)CC2)o1`, the Inhibition with Plasmodium falciparum [1] was 99%; with Plasmodium falciparum [2], 94%; in the experiment on HepG2, 29%.
Consider `CCOc1ccc(Cc2c(C)nc3nc(N)nc(N)c3c2C)cc1.Cl`, for which the values for the Inhibition in the experiment with Plasmodium falciparum [1], in the experiment with Plasmodium falciparum [2] and in the experiment with HepG2 were 91%, 7% and 63%, respectively.
Regarding `FC(F)(F)c1ccc2[nH]c(-c3ccc(-c4ccc(CNCC5CCCO5)cc4)s3)nc2c1.O=C(O)C(F)(F)F` (configuration not stated), the values for the Inhibition in the experiment with Plasmodium falciparum [1], in the experiment with Plasmodium falciparum [2] and with HepG2 were 100%, 98% and 47%, respectively.
Take `O=C(O)C(F)(F)F.Oc1ccc(CN2CCC(NCc3cccc4ccccc34)CC2)cc1`: the Inhibition in the experiment with Plasmodium falciparum [1] is 97%; in the experiment with Plasmodium falciparum [2] it was 8%; with HepG2 it was 8%.
Turning to `CCN(CCN(C)C)Cc1ccc(-c2ccc(NS(=O)(=O)c3cccc4cccnc34)cc2)cc1.O=C(O)C(F)(F)F`, the Inhibition in the experiment with Plasmodium falciparum [1] stood at 91%; with Plasmodium falciparum [2] it was 57%; in the experiment with HepG2, 16%.
Consider `CCOC(=O)c1[nH]c2cc(Cl)cc(Cl)c2c1/C=C/C(=O)Nc1ccc(-c2cnc(NC(C)=O)[nH]2)cc1`, for which the Inhibition with Plasmodium falciparum [1] came out at 100%; in the experiment on Plasmodium falciparum [2], 65%; with HepG2, 45%.
On to `COc1ccc(CC2(c3ccc(F)cc3)N=C(N)N(CCCc3ccccc3)C2=O)cc1.O=C(O)C(F)(F)F` (configuration not stated), for which the Inhibition with Plasmodium falciparum [1] is reported as 99%; in the experiment with Plasmodium falciparum [2] it was 97%; in the experiment with HepG2, 38%.
Take `COc1c(CCNCCCCNCCc2cc(Cl)c3ccccc3c2OC)cc(Cl)c2ccccc12.CS(=O)(=O)O`: the Inhibition in the experiment with Plasmodium falciparum [1] was determined as 99%; in the experiment with Plasmodium falciparum [2] it was 100%; in the experiment with HepG2, 99%.
As to `COc1cccc(-c2nn(C)c3sc(C(=O)NCCN4CCN(c5ccccc5F)CC4)cc23)c1`, the Inhibition is listed as 85% in the experiment with Plasmodium falciparum [1], 40% in the experiment on Plasmodium falciparum [2] and 9% in the experiment on HepG2.
With `COc1ccc2ncc(F)c([C@@H](O)CN3CCC(NCc4ccc5c(c4)NCCS5)CC3)c2n1.Cl`, the values for the Inhibition in the experiment on Plasmodium falciparum [1], in the experiment with Plasmodium falciparum [2] and in the experiment with HepG2 were 99%, 69% and 77%, respectively.
For `CC1(C)N=C(N)N=C(Nc2ccc(Cl)cc2)N1.Cl`, in that order: 97%, 0% and 8%.
Taken in the same sequence, the figures for `CC(Cc1ccc(NS(=O)(=O)c2ccc(CC(C)NCCc3cccc(Cl)c3)cc2)cc1)NCCc1cccc(Cl)c1` (configuration not stated) were 100%, 38% and 12%.
With `Cc1cc(N[C@@H](Cc2ccccc2)C(=O)NCCc2ccccc2)nc(NCC2CCCCC2)n1.O=C(O)C(F)(F)F`, the Inhibition in the experiment with Plasmodium falciparum [1] is 100%; with Plasmodium falciparum [2], 95%; in the experiment with HepG2, 24%.
For `Clc1cc(Cl)c2cc(CNCCCNc3ccc4ccccc4n3)[nH]c2c1.O=C(O)C(F)(F)F`, in that order: 99%, 54% and 98%.
For `CCOC(=O)c1ccc(NC(=O)N(Cc2ccc(-c3ccc(CN4CCNCC4)cc3)cc2)C2CCN(Cc3ccccc3)CC2)cc1.O=C(O)C(F)(F)F`, the Inhibition in the experiment with Plasmodium falciparum [1] is 100%; in the experiment with Plasmodium falciparum [2] it was 93%; in the experiment with HepG2, 14%.
As to `Cc1cnc(-c2ccc(NC(=O)c3coc4ccc(N5CC(C)N(C)C(C)C5)cc34)cc2)o1.Cl` (configuration not stated), the results for the Inhibition in the experiment with Plasmodium falciparum [1], in the experiment with Plasmodium falciparum [2] and in the experiment on HepG2 were 96%, 39% and 18%, respectively.
`CN(C)C(=O)C(CC(=O)NCc1ccccc1Cl)N(C)C.CN(C)C(=O)CC(C(=O)NCc1ccccc1Cl)N(C)C.O` (configuration not stated): the Inhibition in the experiment with Plasmodium falciparum [1] turned out to be 96%; with Plasmodium falciparum [2] it was 2%; with HepG2, 7%.
In the case of `COc1ccc2nccc([C@@H](O)CN3CCC(c4cc(-c5ccc(Cl)cc5)[nH]n4)CC3)c2n1`, the Inhibition in the experiment with Plasmodium falciparum [1] amounted to 97%; in the experiment with Plasmodium falciparum [2], 56%; with HepG2 it was 43%.
As to `N#Cc1ccc(N2CCN(Cc3ccc(-c4cccc(-c5nc6ccccc6[nH]5)c4)cc3)CC2)nc1.O=C(O)C(F)(F)F`, the Inhibition stood at 95% with Plasmodium falciparum [1], 29% with Plasmodium falciparum [2] and 33% in the experiment on HepG2.
As to `COc1ccccc1N1CCN(Cc2c(NC(C)=O)sc(C)c2C)CC1`, the Inhibition was 95% in the experiment on Plasmodium falciparum [1], 80% with Plasmodium falciparum [2] and 9% with HepG2.
